Measured values published in the supplement of paper PMC10849652.
About 7,900 targets were measured; listed, in parts, are those with a hit and a random draw of the rest. About 0.6% of all pairs of compound and target were hits. Unmarked numbers belong to inactive results.

Tests used:
Assay in all cases: log2 fold change, soluble protein after heating vs DMSO (PISA); higher = thermal stabilisation; K562 cells, 10 uM, 30 min; active = over 0.2 and 3.5 SD of the protein, either way, in both replicates (recomputed)
IRAK-1-4 Inhibitor I = compound: C1COCCN1CCN2C3=CC=CC=C3N=C2NC(=O)C4=CC(=CC=C4)[N+](=O)[O-] [IRAK-1-4 Inhibitor I]
Outline: (§1)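 For each measurement, 10 μM compound was applied for 30 min to K562 cells at 2×10^6 cells/mL. Aliquots were heated for 3 min across 48°C-58°C, pooled, and extracted in PBS with 0.5% NP-40 at 4°C; the supernatant after 21,000xg for 90 min was soluble protein. This was quantified by TMTpro 16plex LC-MS/MS with channel sums equalised, and thermal stability was reported relative to control samples from duplicates, on a log2 fold-change scale.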

ibrutinib = compound: C=CC(=O)N1CCC[C@@H](n2nc(-c3ccc(Oc4ccccc4)cc3)c3c(N)ncnc32)C1 [ibrutinib]
Outline: as §1

[1] = compound: CC(=O)c1cnc2ccc(-c3cc(Cl)c(O)c(Cl)c3)nc2c1N[C@H]1CC[C@H](CN(C)C)CC1
Outline: as §1

ralimetinib = compound: CC(C)(C)Cn1c(N)nc2ccc(-c3[nH]c(C(C)(C)C)nc3-c3ccc(F)cc3)nc21 [ralimetinib]
Outline: as §1

[2] = compound: CC(C)(O)CC(=O)NCCn1ccc2ncnc(Nc3ccc(Oc4cccc(C(F)(F)F)c4)c(Cl)c3)c21
Outline: as §1

[3] = compound: CC(C)C1=C2N=C(C=C(N2N=C1)NCC3=CC=CC=C3)NCCCCCCN
Outline: as §1

[4] = compound: CC(C)C[C@@H](C=O)NC(=O)[C@H](CC(C)C)NC(=O)[C@H](CC(C)C)NC(=O)OCc1ccccc1
Outline: as §1

pinometostat = compound: CC(C)N(C[C@H]1O[C@@H](n2cnc3c(N)ncnc32)[C@H](O)[C@@H]1O)[C@H]1C[C@@H](CCc2nc3cc(C(C)(C)C)ccc3[nH]2)C1 [pinometostat]
Outline: as §1

[5] = compound: CC1=C(C(CC(=O)N1)C2=CC=C(C=C2)C(F)(F)F)C(=O)NC3=C(C=C4C(=C3)C=NN4)F
Outline: as §1

[6] = compound: CC1=C(C2=C(C=C1)C(=O)C3=CC=CC=C3N2CCCN)C
Outline: as §1

Chain of UniProt Q9UNA0 (Q9UNA0 whole entry, looked up): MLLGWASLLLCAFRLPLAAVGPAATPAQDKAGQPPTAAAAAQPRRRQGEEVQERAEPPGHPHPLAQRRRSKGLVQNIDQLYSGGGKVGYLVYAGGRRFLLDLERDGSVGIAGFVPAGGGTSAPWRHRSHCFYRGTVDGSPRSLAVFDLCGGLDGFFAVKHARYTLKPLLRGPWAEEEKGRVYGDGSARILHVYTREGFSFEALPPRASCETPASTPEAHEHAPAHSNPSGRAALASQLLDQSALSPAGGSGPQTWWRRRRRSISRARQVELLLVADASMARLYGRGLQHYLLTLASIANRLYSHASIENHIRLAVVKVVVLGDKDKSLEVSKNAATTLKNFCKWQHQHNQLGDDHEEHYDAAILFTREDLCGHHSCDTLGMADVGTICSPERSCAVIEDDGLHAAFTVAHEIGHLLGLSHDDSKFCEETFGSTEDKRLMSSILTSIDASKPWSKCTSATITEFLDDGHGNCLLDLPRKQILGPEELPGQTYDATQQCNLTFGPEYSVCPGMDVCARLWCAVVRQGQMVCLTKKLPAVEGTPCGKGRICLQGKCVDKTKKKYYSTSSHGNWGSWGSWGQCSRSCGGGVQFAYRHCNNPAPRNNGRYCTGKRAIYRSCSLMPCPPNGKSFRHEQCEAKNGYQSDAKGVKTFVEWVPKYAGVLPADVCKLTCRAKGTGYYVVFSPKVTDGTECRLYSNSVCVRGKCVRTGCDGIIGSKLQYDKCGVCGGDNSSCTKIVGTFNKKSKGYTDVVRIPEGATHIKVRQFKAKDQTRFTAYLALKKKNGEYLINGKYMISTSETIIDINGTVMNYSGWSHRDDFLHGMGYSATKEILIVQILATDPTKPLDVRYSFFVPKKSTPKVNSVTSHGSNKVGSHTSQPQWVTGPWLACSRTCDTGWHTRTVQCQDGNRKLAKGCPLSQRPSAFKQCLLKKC
Chain of UniProt Q9BTT0 (Q9BTT0 whole entry, looked up): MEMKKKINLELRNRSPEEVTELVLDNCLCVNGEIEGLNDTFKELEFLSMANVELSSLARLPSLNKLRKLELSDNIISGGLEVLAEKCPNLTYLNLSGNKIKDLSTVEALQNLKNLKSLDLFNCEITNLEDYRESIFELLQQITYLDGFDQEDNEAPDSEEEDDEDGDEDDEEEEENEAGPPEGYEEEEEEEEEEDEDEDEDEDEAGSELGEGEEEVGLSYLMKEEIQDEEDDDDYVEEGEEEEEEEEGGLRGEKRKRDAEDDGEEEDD
Chain of UniProt Q9NQ11 (Q9NQ11 whole entry, looked up): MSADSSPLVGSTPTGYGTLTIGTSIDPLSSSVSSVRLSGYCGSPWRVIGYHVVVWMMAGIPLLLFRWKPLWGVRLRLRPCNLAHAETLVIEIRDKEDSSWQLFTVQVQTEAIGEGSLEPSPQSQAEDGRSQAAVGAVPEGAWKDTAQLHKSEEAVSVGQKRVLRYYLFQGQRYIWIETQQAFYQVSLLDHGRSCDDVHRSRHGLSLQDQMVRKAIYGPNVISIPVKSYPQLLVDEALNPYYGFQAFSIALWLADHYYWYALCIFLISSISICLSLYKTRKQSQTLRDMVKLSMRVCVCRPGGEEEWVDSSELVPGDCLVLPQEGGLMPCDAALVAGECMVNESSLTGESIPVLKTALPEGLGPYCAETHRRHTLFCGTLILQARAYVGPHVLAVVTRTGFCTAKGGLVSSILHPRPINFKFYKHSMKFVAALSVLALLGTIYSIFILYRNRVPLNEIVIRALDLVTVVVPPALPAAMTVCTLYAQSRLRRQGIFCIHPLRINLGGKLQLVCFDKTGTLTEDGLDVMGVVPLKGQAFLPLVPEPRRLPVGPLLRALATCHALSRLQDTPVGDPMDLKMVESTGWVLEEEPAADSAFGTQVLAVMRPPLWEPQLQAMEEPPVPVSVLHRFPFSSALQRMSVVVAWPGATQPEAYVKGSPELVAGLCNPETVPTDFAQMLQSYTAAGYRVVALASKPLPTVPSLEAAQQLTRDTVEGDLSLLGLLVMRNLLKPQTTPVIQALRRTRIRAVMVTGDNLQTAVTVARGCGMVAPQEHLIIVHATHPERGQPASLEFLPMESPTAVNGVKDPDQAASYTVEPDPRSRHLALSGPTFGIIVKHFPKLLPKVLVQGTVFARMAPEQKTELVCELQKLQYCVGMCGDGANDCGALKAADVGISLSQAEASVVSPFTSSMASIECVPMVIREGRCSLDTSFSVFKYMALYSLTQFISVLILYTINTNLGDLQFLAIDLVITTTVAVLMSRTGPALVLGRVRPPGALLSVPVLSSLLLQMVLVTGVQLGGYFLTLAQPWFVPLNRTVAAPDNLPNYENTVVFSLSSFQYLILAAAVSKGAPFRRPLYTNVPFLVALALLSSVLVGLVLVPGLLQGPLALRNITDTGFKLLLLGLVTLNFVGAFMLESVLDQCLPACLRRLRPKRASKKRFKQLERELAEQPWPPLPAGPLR
Chain of UniProt Q96CW1 (Q96CW1 whole entry, looked up): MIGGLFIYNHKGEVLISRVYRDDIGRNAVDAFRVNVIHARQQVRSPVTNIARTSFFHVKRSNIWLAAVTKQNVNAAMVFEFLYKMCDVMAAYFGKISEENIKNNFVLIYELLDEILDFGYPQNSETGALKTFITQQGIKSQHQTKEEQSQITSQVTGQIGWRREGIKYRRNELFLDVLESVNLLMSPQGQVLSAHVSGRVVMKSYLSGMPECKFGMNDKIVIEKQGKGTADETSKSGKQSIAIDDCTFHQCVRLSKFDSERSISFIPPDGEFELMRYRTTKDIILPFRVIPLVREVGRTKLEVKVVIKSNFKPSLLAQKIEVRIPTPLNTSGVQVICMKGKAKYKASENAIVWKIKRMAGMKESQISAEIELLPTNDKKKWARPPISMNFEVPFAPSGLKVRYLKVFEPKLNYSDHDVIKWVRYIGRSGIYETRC
Chain of UniProt Q9BTE6 (Q9BTE6 whole entry, looked up): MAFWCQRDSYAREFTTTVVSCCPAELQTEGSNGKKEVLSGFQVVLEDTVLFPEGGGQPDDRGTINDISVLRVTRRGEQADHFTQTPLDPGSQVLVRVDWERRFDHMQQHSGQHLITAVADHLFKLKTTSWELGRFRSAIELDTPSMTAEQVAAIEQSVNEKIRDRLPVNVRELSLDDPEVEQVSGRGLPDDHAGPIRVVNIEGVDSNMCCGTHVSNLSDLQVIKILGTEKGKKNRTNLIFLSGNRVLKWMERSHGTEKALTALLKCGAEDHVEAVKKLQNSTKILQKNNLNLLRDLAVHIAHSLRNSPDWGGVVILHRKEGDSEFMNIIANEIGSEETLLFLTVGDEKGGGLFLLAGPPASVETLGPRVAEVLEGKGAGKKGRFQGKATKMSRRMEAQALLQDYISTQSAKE
Chain of UniProt P02749 (P02749 whole entry, looked up): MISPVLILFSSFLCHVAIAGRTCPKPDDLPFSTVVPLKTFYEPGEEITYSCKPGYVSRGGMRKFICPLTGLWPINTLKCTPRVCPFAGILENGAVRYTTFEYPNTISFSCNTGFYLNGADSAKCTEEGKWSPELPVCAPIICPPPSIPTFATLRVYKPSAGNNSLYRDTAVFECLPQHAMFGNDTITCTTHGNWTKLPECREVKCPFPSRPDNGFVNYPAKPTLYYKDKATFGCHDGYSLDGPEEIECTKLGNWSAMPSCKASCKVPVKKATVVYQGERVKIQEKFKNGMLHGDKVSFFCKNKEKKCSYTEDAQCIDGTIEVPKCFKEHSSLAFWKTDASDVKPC
Chain of UniProt P11310 (P11310 whole entry, looked up): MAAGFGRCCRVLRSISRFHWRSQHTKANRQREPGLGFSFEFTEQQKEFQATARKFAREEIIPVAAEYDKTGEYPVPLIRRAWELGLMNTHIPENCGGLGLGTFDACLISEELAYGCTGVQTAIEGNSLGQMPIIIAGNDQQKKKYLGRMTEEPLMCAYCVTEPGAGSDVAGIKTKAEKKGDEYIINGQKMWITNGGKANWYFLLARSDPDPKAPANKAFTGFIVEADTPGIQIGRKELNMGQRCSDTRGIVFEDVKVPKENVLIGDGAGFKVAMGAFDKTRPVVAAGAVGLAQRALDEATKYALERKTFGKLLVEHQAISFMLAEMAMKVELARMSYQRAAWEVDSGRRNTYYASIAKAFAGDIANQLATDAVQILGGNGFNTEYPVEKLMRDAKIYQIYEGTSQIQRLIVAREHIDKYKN
Chain of UniProt Q9BUT1 (Q9BUT1 whole entry, looked up): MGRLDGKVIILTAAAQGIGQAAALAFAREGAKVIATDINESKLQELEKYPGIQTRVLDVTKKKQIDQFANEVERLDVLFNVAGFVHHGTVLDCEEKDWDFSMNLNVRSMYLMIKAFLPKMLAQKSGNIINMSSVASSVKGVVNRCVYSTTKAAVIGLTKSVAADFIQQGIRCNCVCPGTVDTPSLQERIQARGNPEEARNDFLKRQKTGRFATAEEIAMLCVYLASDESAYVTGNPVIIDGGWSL
Chain of UniProt Q96BI3 (Q96BI3 whole entry, looked up): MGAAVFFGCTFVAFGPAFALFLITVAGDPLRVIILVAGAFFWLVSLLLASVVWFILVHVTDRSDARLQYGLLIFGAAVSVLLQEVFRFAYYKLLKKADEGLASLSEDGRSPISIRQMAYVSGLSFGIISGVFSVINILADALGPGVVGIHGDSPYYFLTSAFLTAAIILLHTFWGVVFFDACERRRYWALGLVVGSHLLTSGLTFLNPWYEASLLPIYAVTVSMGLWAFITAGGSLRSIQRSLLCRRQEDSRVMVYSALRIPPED
Chain of UniProt Q13825 (Q13825 whole entry, looked up): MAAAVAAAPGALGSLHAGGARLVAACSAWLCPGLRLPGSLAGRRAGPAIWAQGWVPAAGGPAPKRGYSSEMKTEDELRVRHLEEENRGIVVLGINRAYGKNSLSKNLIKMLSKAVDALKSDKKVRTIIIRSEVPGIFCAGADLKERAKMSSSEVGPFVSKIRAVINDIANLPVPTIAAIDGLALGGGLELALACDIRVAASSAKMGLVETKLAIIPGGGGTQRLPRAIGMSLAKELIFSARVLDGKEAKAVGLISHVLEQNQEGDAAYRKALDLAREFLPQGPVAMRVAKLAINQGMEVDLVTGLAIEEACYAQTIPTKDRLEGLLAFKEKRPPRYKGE

Target | log2 fold change (IRAK-1-4 Inhibitor I) | log2 fold change (ibrutinib) | log2 fold change [1] | log2 fold change (ralimetinib) | log2 fold change [2] | log2 fold change [3] | log2 fold change [4] | log2 fold change (pinometostat) | log2 fold change [5] | log2 fold change [6]
AP2M1 (UniProt Q96CW1) | -0.049 | 0.043 | -0.043 | 0.036 | 0.022 | 0.045 | 0.011 | 0.026 | 0.011 | 0.079
APOH (UniProt P02749) | 0.13 | 0.155 | 0.211 | -0.131 | – | -0.067 | 0.119 | -0.117 | 0.419 | -0.126
BCAP29 isoform 2 (UniProt Q9UHQ4) | 0.051 | -0.014 | 0.011 | -0.094 | 0.111 | -0.106 | 0.007 | -0.012 | 0.026 | 0.052
ATP13A2 (UniProt Q9NQ11) | 0.04 | 0.074 | 0.007 | -0.033 | -0.03 | -0.511 (active) | 0.011 | 0.063 | 0.044 | 0.181
BDH2 (UniProt Q9BUT1) | -0.009 | 0.041 | -0.073 | -0.059 | – | 0.183 | 0.001 | 0.004 | – | –
ATP7B (UniProt P35670) | -0.022 | -0.033 | 0.077 | 0.043 | 0.003 | 0.011 | 0.015 | 0.056 | -0.124 | 0.061
ATP6V1C1 (UniProt P21283) | -0.102 | -0.041 | -0.074 | 0.036 | 0.039 | -0.008 | 0.052 | 0.068 | 0.032 | -0.037
APH1A (UniProt Q96BI3) | 0.021 | 0.036 | -0.076 | – | – | -0.047 | – | -0.056 | 0.028 | -0.03
BRD8 (UniProt Q9H0E9) | 0 | -0.014 | -0.009 | -0.022 | -0.012 | -0.013 | 0.098 | 0.001 | 0.03 | -0.019
BID isoform 2 (UniProt P55957) | 0.052 | 0.008 | -0.039 | -0.038 | -0.053 | 0.105 | 0.012 | -0.018 | -0.047 | 0.074
ANP32E (UniProt Q9BTT0) | 0.016 | 0.019 | -0.128 | -0.035 | -0.067 | -0.181 | -0.036 | 0.028 | 0.082 | -0.214
ABCA3 (UniProt Q99758) | -0.012 | -0.051 | -0.005 | -0.096 | -0.096 | -0.007 | -0.017 | 0.203 | – | 0.054
ALKBH4 (UniProt Q9NXW9) | 0.009 | -0.126 | -0.07 | 0.017 | -0.12 | -0.086 | -0.033 | -0.065 | – | -0.11
ANK2 (UniProt Q01484) | -0.069 | -0.024 | -0.058 | -0.029 | – | -0.178 | 0.08 | 0.062 | 0.071 | 0.423 (active)
ADAMTS5 (UniProt Q9UNA0) | 0.064 | 0.127 | 0.036 | 0.141 | – | 0.088 | -0.009 | -0.03 | -0.015 | 0.025
ACP1 (UniProt P24666) | -0.027 | -0.073 | -0.083 | – | -0.238 | -0.071 | – | 0.107 | -0.055 | -0.087
ATRN (UniProt O75882) | -0.084 | 0.083 | 0.012 | – | -0.02 | 0.033 | – | 0.079 | -0.08 | 0.044

Target | log2 fold change (IRAK-1-4 Inhibitor I) | log2 fold change (ibrutinib) | log2 fold change [1] | log2 fold change (ralimetinib) | log2 fold change [2] | log2 fold change [3] | log2 fold change [4] | log2 fold change (pinometostat) | log2 fold change [5] | log2 fold change [6]
BRD3 (UniProt Q15059) | 0.163 | 0.037 | -0.032 | -0.136 | – | 0.152 | -0.065 | 0.143 | 0.026 | 0.162
AGRN (UniProt O00468) | -0.205 | 0.09 | -0.025 | 0.125 | -0.022 | 0.156 | -0.066 | -0.005 | 0.078 | 0.014
ARMC10 (UniProt Q8N2F6) | 0.001 | -0.018 | -0.035 | -0.003 | -0.029 | 0.005 | 0.034 | 0.033 | 0.003 | 0
ALG3 (UniProt Q92685) | -0.081 | -0.022 | -0.08 | -0.08 | -0.034 | -0.267 | -0.038 | -0.075 | -0.037 | -0.045
BRD8 isoform 2 (UniProt Q9H0E9) | 0.028 | 0 | 0.036 | -0.103 | 0.021 | -0.003 | 0.093 | 0.01 | – | -0.071
AP2M1 (UniProt C9JTK4) | 0.056 | -0.044 | 0.049 | – | 0.005 | – | – | 0.03 | 0.085 | 0.001
ATXN3 isoform 1 (UniProt P54252) | -0.031 | 0.028 | 0.065 | 0.018 | – | -0.314 | 0.234 | 0.021 | 0.018 | 0.016
AARSD1 (UniProt Q9BTE6) | 0.264 | 0.135 | 0.107 | – | – | -0.13 | – | 0.041 | -0.045 | –
ACADM isoform 2 (UniProt P11310) | 0.028 | 0.034 | -0.013 | -0.068 | -0.043 | 0.051 | -0.001 | -0.085 | -0.006 | 0
AP2S1 (UniProt P53680) | -0.054 | -0.01 | -0.117 | -0.017 | -0.003 | 0.028 | -0.07 | 0.038 | -0.009 | 0.091
AP4S1 (UniProt Q9Y587) | -0.061 | -0.12 | 0.008 | – | -0.079 | 0 | – | -0.145 | 0.027 | –
ABITRAM (UniProt Q9NX38) | 0.041 | 0.005 | -0.073 | -0.088 | -0.008 | – | 0.016 | -0.025 | 0.049 | 0.001
AUH (UniProt Q13825) | -0.237 | 0.031 | 0.036 | -0.003 | – | 0.084 | 0.026 | 0.28 | – | 0.032
ACOX3 (UniProt O15254) | 0.095 | 0.035 | -0.177 | – | 0.061 | 0.022 | – | -0.021 | -0.081 | -0.051
AZI2 (UniProt Q9H6S1) | – | 0.046 | – | -0.241 | – | -0.126 | -0.09 | – | -0.018 | 0.022
AASDH (UniProt Q4L235) | 0.037 | -0.308 | – | -0.011 | -0.15 | -0.107 | -0.066 | 0.038 | -0.017 | -0.184
BAP18 isoform 3 (UniProt Q8IXM2) | – | – | – | – | – | 0.074 | – | – | – | -0.183
